The text below walks through data of PubChem BioAssay (NCATS).

Inconclusive results are not listed. A number with no mark means an inactive call. The source made the active and inactive calls. Calls come from the whole dose curve; as a rule, active = well fitted cell-killing curve with a large enough effect; inconclusive = small, poorly fitted or top-dose-only effect, or effect the other way; inactive = no such curve, though single readings can be large or run the other way.
Potency is the fitted concentration of half-maximal effect.

The nature of the assay: Quantitative High-Throughput drug screen in 47 multiple myeloma cell lines against the NCATS MIPE library collection: OCIMY5_PLB cell viability assay (AID 1918988). Note: nearly all actives have a fitted effect of over 65% in size. As to conditions: OCI-MY5 myeloma viability, ATP luminescence, 48 h; series mostly up to 45.8 µM; viability, % of control: at the top concentration. The text has this: PI: Beverly A. Mock Ph.D.
Laboratory of Cancer Biology and Genetics,
Center for Cancer Research, National Cancer Institute,
National Institute of Health, Bethesda, Maryland
Drug resistance and disease progression are common in multiple myeloma (MM) patients, underscoring the need for new therapeutic combinations. […] We hypothesized that effective combinations would reduce MYC expression and enhance p16 activity. […] These preclinical data identify potentially useful drug combinations for evaluation in drug-resistant MM and reveal potential mechanisms of combined drug sensitivity.
Described herein is the primary MIPE qHTS used to cherrypick compounds. Validated compounds were then further tested for potential synergistic activiy.
[1] Peat TJ, Gaikwad SM, Dubois W, Gyabaah-Kessie N, Zhang S, Gorjifard S, Phyo Z, Andres M, Hughitt VK, Simpson RM, Miller MA, Girvin AT, Taylor A, Williams D, D'Antonio N, Zhang Y, Rajagopalan A, Flietner E, Wilson K, Zhang X, Shinn P, Klumpp-Thomas C, McKnight C, Itkin Z, Chen L, Kazandijian D, Zhang J, Michalowski AM, Simmons JK, Keats J, Thomas CJ, Mock BA. Drug combinations identified by high-throughput screening promote cell cycle transition and upregulate Smad pathways in myeloma. Cancer Lett. 2023 Aug 1;568:216284. doi: 10.1016/j.canlet.2023.216284. Epub 2023 Jun 24. PMID: 37356470; PMCID: PMC10408729.
SEQUENCE No. (e.g., 1, 2, 3, etc.); […] (e.g., Cells, Incubation, Reagent, etc.); VALUE and DESCRIPTION.
1; Cells; 5 uL; white, solid bottom 1536-well Greiner assay plate.
2; Compounds; 23 nL; Kalypsis pin tool (Wako USA) equipped with a 1536-well pin head to transfer to the assay plates.
3; Incubation; 48 hours; 37C incubation.
4; Reagent;5uL; CellTiter Glo (Promega).
5; Detector; 425V; Luminescence; Viewlux PerkinElmer.
NOTES (numbers refer to Sequence numbers above)
1. The cell-based screening methods employed in this study were like those previously published. Briefly, the corresponding myeloma cell lines were screened in 1,536-well plates with 500 cells, 5-uL per well for inhibition of cell viability (assessed by measuring ATP levels with CellTiterGlo).
2. NCATS MIPE 4.0 library of approved and investigational drugs were added using the Kalypsis pin tool. Wells treated with DMSO only for 100% viability and media only for 0% viability were used as controls.
3. The assay plates were covered and incubated for 48 hours in a 37C, 5% CO2 incubator with controlled humidity.
4. After 48 hours, CellTilter-GloTM luminescent substrate mix (Promega) reagent was added to the assay plate and plates we incubated for 5 min at room temperature.
5. Signal was measured as median relative luminescence units on a ViewLux (PerkinElmer) multiplate reader.
[1] Heske CM, Davis MI, Baumgart JT, Wilson K, Gormally MV, Chen L, Zhang X, Ceribelli M, Duveau DY, Guha R, Ferrer M, Arnaldez FI, Ji J, Tran HL, Zhang Y, Mendoza A, Helman LJ, Thomas CJ. Matrix Screen Identifies Synergistic Combination of PARP Inhibitors and Nicotinamide Phosphoribosyltransferase (NAMPT) Inhibitors in Ewing Sarcoma. Clin Cancer Res. 2017 Dec 1;23(23):7301-7311. doi: 10.1158/1078-0432.CCR-17-1121. Epub 2017 Sep 12. PMID: 28899971; PMCID: PMC6636827.
Regarding `CN(C)CCCN1c2ccccc2CCc2ccc(Cl)cc21`, the Potency is 0.418 µM (active).
On the same count and under the same terms, with `OCCN1CCN(CCCN2c3ccccc3Sc3ccc(C(F)(F)F)cc32)CC1` the figure was 20.9 µM (active); with `Cn1cnc2c1c(=O)[nH]c(=O)n2C`, 14.8 µM (active); with `CN1CCN2c3ccccc3Cc3ccccc3C2C1` (stereo not given), 23.5 µM (active).
Still for that read-out and setting: the figure for `NC12CC3CC(CC(C3)C1)C2` is 0.0026 µM (active).
Turning to `CC(=O)OCC(CCn1cnc2cnc(N)nc21)COC(C)=O`, the “viability, % of control” value was 160%.
In the case of `CC#C[C@]1(O)CC[C@H]2[C@@H]3CCC4=CC(=O)CCC4=C3[C@@H](c3ccc(N(C)C)cc3)C[C@@]21C`, the Potency is 0.833 µM (active).
In the case of `CN1C(C(=O)Nc2ccccn2)=C(O)c2ccccc2S1(=O)=O`, the “viability, % of control” value was 165%.
For `C[C@H]1c2cccc(O)c2C(O)=C2C(=O)[C@]3(O)C(O)=C(C(N)=O)C(=O)[C@@H](N(C)C)[C@@H]3[C@@H](O)[C@@H]21`, the Potency is 23.5 µM (active).
Same read-out and setting: with `Nc1nc2c(ncn2COC(CO)CO)c(=O)[nH]1` the figure was 20.9 µM (active); with `O=C(Nc1ccc([N+](=O)[O-])cc1Cl)c1cc(Cl)ccc1O`, 1.66 µM (active).
For the molecule `CC(C)NCC(O)COc1ccc(CCOCC2CC2)cc1` (stereo not given), the “viability, % of control” value was 175%.
`CN1CCN(CCCN2c3ccccc3Sc3ccc(Cl)cc32)CC1`: the Potency is 26.4 µM (active).
For the molecule `CC(C)C(=O)Nc1ccc([N+](=O)[O-])c(C(F)(F)F)c1`, the Potency was 1.48 µM (active).
Same read-out and setting: with `CS(=O)(=O)Nc1ccc([N+](=O)[O-])cc1Oc1ccccc1` the figure was 11.8 µM (active); with `O=C(c1ccc(OCCN2CCCCC2)cc1)c1c(-c2ccc(O)cc2)sc2cc(O)ccc12`, 18.7 µM (active); with `CN1CCC(=C2c3ccccc3C=Cc3ccccc32)CC1`, 18.7 µM (active).
The same measure, in the same setting: the figure for `CC(C(=O)O)c1cccc(C(=O)c2ccccc2)c1` (stereo not given) is 20.9 µM (active).
As for `N[C@@H](Cc1c[nH]c2ccc(O)cc12)C(=O)O`, the “viability, % of control” value was 164%.
In the case of `O=C1N(c2ccccc2)c2ccccc2C1(Cc1ccncc1)Cc1ccncc1`, the Potency is 37.2 µM (active).
As for `CN1CCN(C2=Nc3cc(Cl)ccc3Nc3ccccc32)CC1`, the “viability, % of control” value is 133%.
In the case of `O=C1Cc2cc(CCN3CCN(c4nsc5ccccc45)CC3)c(Cl)cc2N1`, the Potency was 37.2 µM (active).
The same measure, in the same setting: the figure for `O=C(c1ccc(F)cc1)C1CCN(CCn2c(=O)[nH]c3ccccc3c2=O)CC1` is 26.4 µM (active); for `O=C1c2c(O)ccc(O)c2C(=O)c2c(NCCNCCO)ccc(NCCNCCO)c21` it is 1.32 µM (active).
`Nc1nnc(-c2cccc(Cl)c2Cl)c(N)n1`: the “viability, % of control” value was 190%.
For the molecule `OCCN(CCO)c1nc(N2CCCCC2)c2nc(N(CCO)CCO)nc(N3CCCCC3)c2n1`, the Potency was 23.5 µM (active).
The same measure, in the same setting: the figure for `COC(=O)Nc1nc2ccc(C(=O)c3cccs3)cc2[nH]1` is 0.0021 µM (active); for `Cc1ccc(-c2cc(C(F)(F)F)nn2-c2ccc(S(N)(=O)=O)cc2)cc1` it is 20.9 µM (active); for `C[C@@H]1CC(=O)NN=C1c1ccc(NN=C(C#N)C#N)cc1` it is 18.7 µM (active).
Same read-out and setting: the figure for `CN(C)CCC=C1c2ccccc2C=Cc2ccccc21` is 14.8 µM (active); for `COc1ccccc1OCCNCC(O)COc1cccc2[nH]c3ccccc3c12` (stereo not given) it is 18.7 µM (active).
As for `CCOC(=O)C(C)(C)Oc1ccc(Cl)cc1`, the “viability, % of control” value is 186%.
Take `Nc1c2c(nc3ccccc13)CCCC2`: the Potency is 23.5 µM (active).
Still for that read-out and setting: with `CNCCCC12CCC(c3ccccc31)c1ccccc12` the figure was 23.5 µM (active).
On to `CCC1(C)CC(=O)NC1=O` (stereo not given), for which the “viability, % of control” value is 163%.
Regarding `CCCCc1oc2ccccc2c1C(=O)c1cc(I)c(OCCN(CC)CC)c(I)c1`, the Potency is 16.6 µM (active).
On the same count and under the same terms, the figure for `Clc1ccc2c(c1)C(N1CCNCC1)=Nc1ccccc1O2` is 20.9 µM (active).
On to `Cc1ccccc1N1C(=O)c2cc(S(N)(=O)=O)c(Cl)cc2NC1C` (stereo not given), for which the “viability, % of control” value is 152%.
Same read-out and setting: with `CC(C)Cc1ccc(C(C)C(=O)O)cc1` (stereo not given) the figure was 158% [at 23.2 µM].
As for `CC[C@@]1(O)C(=O)OCc2c1cc1n(c2=O)Cc2cc3c(CN(C)C)c(O)ccc3nc2-1`, the Potency was 5.9 µM (active).
